Sampled rows, rich in hits. Any-hit rate of the full collection: about 2.2%.
GC-B act = human GC-B receptor activators, primary screen, HEK293 GC-B cells, cGMP TR-FRET, EC30 CNP; activation, % at 10 µM; 0.11% of 370,000 active; 0% at EC30 CNP, 100% saturating CNP; AID 1920062, 2024; Atrial natriuretic peptide receptor 2 (Homo sapiens), P20594;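 active means activation at 10 µM reaching about 35% in either raw or pattern-adjusted values, limit read from the data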
PLC-gamma1 inh = PLC-gamma1 enzyme inhibitors, primary screen, biochemical, fluorescence, purified enzyme; 1-phosphatidylinositol 4,5-bisphosphate phosphodiesterase gamma-1 (Homo sapiens), P19174; fluorogenic substrate; inhibition, % at 12.2 µM; 0.84% of 370,000 active; in the data active means inhibition above about 9.5%
NPR1 activator = GC-A stimulated cGMP production enhancers – HEK293 GC-A cells, cGMP TR-FRET, EC30 ANP, primary screen | Atrial natriuretic peptide receptor 1 (Homo sapiens), P16066 | activation, % at 10 µM | AID 1671463, 2021 | 0.14% of 370,000 active | 0% at EC30 ANP, 100% saturating ANP; in the data active means activation above about 40%
M18AAP inhibitor = PfM18AAP inhibitors, malaria aminopeptidase, primary screen, biochemical, QFRET, recombinant enzyme; 1.2% of 290,000 active; H-Glu-NHMec fluorogenic cleavage; AID 1822, 2009; M18 aspartyl aminopeptidase (Plasmodium falciparum 3D7); inhibition, % at 7.35 µM;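 active means inhibition above the campaign mean inhibition over all tested compounds plus 3 SD, cut at about 28% in these data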
PLC-beta3 inh = human PLC-beta3 inhibitors, primary screen, biochemical, fluorescence. inhibition, % at 12.2 µM. AID 720704, 2013. 0.18% of 370,000 active. Purified PLC-beta3, fluorogenic substrate
Rce1 inhib = yeast Rce1p protease inhibitors, primary screen, biochemical, fluorescence, cell-free homogeneous; yeast membranes, quenched prenylated peptide cleavage fluorescence; calls only; 0.27% of 290,000 active;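 active means fall in fluorescence gain of 50% or more versus controls, with final raw signal at or below 3038400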
PLCgamma1 ctr = PLC-gamma1 enzyme inhibitors, counter-screen for PLC-beta3 inhibitor project, biochemical, fluorescence. shares compounds with PLC-gamma1 inh. purified PLC-gamma1, fluorogenic substrate. AID 743258, 2014. inhibition, % at 12.3 µM. 3.1% of 3,300 active; in the data active means inhibition above about 9.5%
PLCbeta3 conf = PLC-beta3 inhibitor confirmation, biochemical, fluorescence, purified enzyme; shares compounds with PLC-gamma1 inh; fluorogenic substrate fluorescence; inhibition, % at 12.3 µM; 1% of 3,300 active; AID 743261, 2014
Large screens that a line does not name were inactive (follow-up assays come after a bar, where shown). Unless noted, no stated cut-off is given here; in the data, active means inhibition above about 11%; inactive means the rest.

Cc1ccccc1NC(=O)N(C)[C@H]1C[C@H]2c3[nH]c4c(-c5ccc6c(c5)OCO6)cccc4c3CCN2C(=O)[C@H]1[C@H](C)O	none (no result: M18AAP inhibitor, Rce1 inhib)
O=S1(=O)N[C@@H](Cc2ccccc2)COc2cc(N3CCOCC3)ccc21	none (no result: M18AAP inhibitor, Rce1 inhib)
CC(NCc1ccc(OCc2ccc(Cl)cc2)cc1)C(O)c1ccccc1 (stereo not drawn)	PLC-gamma1 inh 19 | PLCgamma1 ctr inactive | PLCbeta3 conf inactive
COc1cc(-c2csc(C)n2)ccc1O	none
COC(=O)N1CCCCC1c1cc(C(=O)NCc2ccccc2)no1 (stereo not drawn)	PLC-gamma1 inh 10 (no result: M18AAP inhibitor, Rce1 inhib) | PLCgamma1 ctr inactive | PLCbeta3 conf inactive
O=C(NCC(c1ccccc1)c1ccccc1)[C@H](Cc1c[nH]c2ccccc12)NC1(C(=O)NC2CCCCC2)CCCC1	none (no result: M18AAP inhibitor, Rce1 inhib)
CC(C)=CCC/C(C)=C/CN1C(=O)N(c2ccc(F)cc2)[C@H]2C[C@@H](c3ccccc3)[C@@H](C)[C@@H](C(=O)N3CCOCC3)C[C@H]21	none (no result: M18AAP inhibitor, Rce1 inhib)
O=C(CS(=O)c1cccc(Cl)c1)Nc1ccccc1Cl (stereo not drawn)	PLC-gamma1 inh 11.3 | PLCgamma1 ctr 11.1 | PLCbeta3 conf inactive
COc1ccc(-c2ccc(C)cc2)cc1[C@H]1[C@H]2C=CC[C@@H](C)[C@@H]2C(=O)N1Cc1ccccc1	PLC-beta3 inh 11 (no result: M18AAP inhibitor) | PLCgamma1 ctr inactive | PLCbeta3 conf inactive
CCCNC(=O)c1cc(C2CCCCN2C(=O)c2ccc3c(c2)CCO3)on1 (stereo not drawn)	PLC-gamma1 inh 48 (no result: M18AAP inhibitor, Rce1 inhib) | PLCgamma1 ctr inactive | PLCbeta3 conf inactive
C[C@H]1[C@@H](OC(=O)Nc2ccc(Br)cc2)CC[C@@]23CCCN2C(=O)CCC[C@@H]13	none (no result: M18AAP inhibitor, Rce1 inhib)
Nc1ccc(N2CCOCC2)c2nonc12	PLC-gamma1 inh 31 | PLCgamma1 ctr inactive | PLCbeta3 conf inactive
S=C(Nc1ccccc1)c1ccccn1	PLC-gamma1 inh 11, PLC-beta3 inh 12 | PLCgamma1 ctr inactive | PLCbeta3 conf inactive
Cc1ccc2nc(NNC(=O)c3ccc(S(=O)(=O)N4CCc5ccccc5C4)cc3)sc2c1	none
OC(CN1CCN(c2ncc(C(F)(F)F)cc2Cl)CC1)c1ccccc1 (stereo not drawn)	PLC-gamma1 inh 13 | PLCgamma1 ctr inactive | PLCbeta3 conf inactive
CCOC(=O)c1c(NC(=O)CSc2ncn[nH]2)sc(C(=O)NC)c1C	none
O=C(Nc1ccccc1)c1cc(C2CCCCN2S(=O)(=O)c2ccccc2)on1 (stereo not drawn)	PLC-gamma1 inh 10 (no result: M18AAP inhibitor, Rce1 inhib) | PLCgamma1 ctr inactive | PLCbeta3 conf inactive
COc1ccc(/C(N)=N/OC(=O)c2ccco2)cc1OC	none
CC(C)c1ccc(NC(=O)CSc2nnc(-c3ccco3)n2C)cc1	none (no result: M18AAP inhibitor, Rce1 inhib)
CCC(=O)NC(Nc1nc(C)cs1)(C(=O)OC)C(F)(F)F (stereo not drawn)	PLC-beta3 inh 11 | PLCgamma1 ctr inactive | PLCbeta3 conf inactive
O=C(OC12CCCN(C1)/C(=C/c1ccccc1)C2)c1cccc(F)c1 (stereo not drawn)	none (no result: M18AAP inhibitor, Rce1 inhib)
COCCCNC(=O)C[C@H]1C[C@@]2(C(=O)OC)C(=C[C@H](C(C)C)O[C@@H]2C2CC2)N(Cc2ccc3c(c2)OCO3)C1=O	none (no result: M18AAP inhibitor, Rce1 inhib)
CCn1c(SCC(=O)Nc2ccc(C(C)=O)cc2)nc2nc3c(cc2c1=O)CCCC3	PLC-gamma1 inh 9.7 | PLCgamma1 ctr inactive | PLCbeta3 conf inactive
O=C1OCCC1Sc1nnnn1-c1ccccc1 (stereo not drawn)	none
CCN(CC)C(=O)CC[C@H]1CC[C@]2(CCCN(S(=O)(=O)C3CCCCC3)C2)O1	none (no result: M18AAP inhibitor, Rce1 inhib)
COc1ccccc1NC(=O)CN1CCN(c2ccc(F)cc2)CC1	none (no result: M18AAP inhibitor, Rce1 inhib)
CCOc1ccccc1C=C1SC(=S)N(CC)C1=O	none (no result: M18AAP inhibitor, Rce1 inhib)
COc1ccc2sc(C)nc2c1NC(C)=O	PLC-gamma1 inh 11.8 | PLCgamma1 ctr inactive | PLCbeta3 conf inactive
Cc1cc(OC[C@@H](O)CN2CCC(C(O)(c3ccccc3)c3ccccc3)CC2)ccc1Br	none (no result: M18AAP inhibitor, Rce1 inhib)
COCc1nnc(NC(=O)C2CCN(C(=O)c3ccco3)CC2)s1	none
Cc1ccc(C)c(NC2=NS(=O)(=O)c3ccccc32)c1	PLC-gamma1 inh 11 | PLCgamma1 ctr inactive | PLCbeta3 conf inactive
CCN(CC)CCCn1c2c(c(SCC(=O)Nc3cc(C)cc(C)c3)nc1=O)CCC2	PLC-gamma1 inh 13.0 (no result: M18AAP inhibitor, Rce1 inhib) | PLCgamma1 ctr inactive | PLCbeta3 conf inactive
O=C(NCC1CCCO1)C1CCN(S(=O)(=O)c2cc(Cl)ccc2Cl)CC1 (stereo not drawn)	PLC-gamma1 inh 12.4 | PLCgamma1 ctr inactive | PLCbeta3 conf inactive
CCC[C@H]1[C@@H](NC(=O)c2ccc(N(C)C)cc2)CC[C@@]23CCCN2C(=O)CCC[C@@H]13	none (no result: M18AAP inhibitor, Rce1 inhib)
CCn1cnc2c1c(=O)n(Cc1nnc3n1-c1ccccc1SC3)c(=O)n2Cc1ccccc1	none
CC1CCN(C2(O)C(=O)Nc3ccc([N+](=O)[O-])cc32)CC1 (stereo not drawn)	PLC-gamma1 inh 10, PLC-beta3 inh 14 | PLCgamma1 ctr inactive | PLCbeta3 conf inactive
Cc1ccc(C(NC(=O)N2CC(C)OC(C)C2)C(Cl)Cl)cc1F (stereo not drawn)	PLC-beta3 inh 13.4 | PLCgamma1 ctr inactive | PLCbeta3 conf inactive
CCCCN(C(=O)COc1ccc(C)cc1OC)c1c(N)n(CCC)c(=O)[nH]c1=O	PLC-gamma1 inh 12 | PLCgamma1 ctr inactive | PLCbeta3 conf inactive
CCC(=O)Nc1cc(C(=O)OCC(=O)c2ccccc2)ccc1C	none
CCOC(=O)C[C@H]1c2ccccc2S(=O)(=O)N1Cc1cccc(C(F)(F)F)c1	none (no result: M18AAP inhibitor)
O=C(c1ccc(CSc2nc3ccncc3[nH]2)cc1)N1CCN(c2cccc(Cl)c2)CC1	PLC-gamma1 inh 16.1 | PLCgamma1 ctr inactive | PLCbeta3 conf inactive
Cc1cc(C(=O)NNC(=S)NCc2ccccc2)cs1	PLC-beta3 inh 13 | PLCgamma1 ctr inactive | PLCbeta3 conf inactive
COc1ccc(N2CCN(CCCNC(=O)COc3ccc(C)cc3)CC2)cc1	none (no result: M18AAP inhibitor, Rce1 inhib)
CN(CC(=O)Nc1cccc(F)c1)C(=O)Cc1ccsc1	none (no result: M18AAP inhibitor, Rce1 inhib)
Cn1c(=O)c2c(ncn2CCC(=O)N/N=C/c2ccccc2)n(C)c1=O	PLC-gamma1 inh 11, PLC-beta3 inh 11 | PLCgamma1 ctr inactive | PLCbeta3 conf inactive
